From PubChem BioAssay AID2018 (Sanford-Burnham Center for Chemical Genomics, 2009) come the findings set out here.

Hit rate of the full screen: of about 1,200 compounds, about 600 (50%) were called active. No stated cut-off is given here; in the data, active means inhibition above about 42%; inactive means the rest. So high a share suggests a set chosen from earlier hits. The list shows a part of the results. Potency and affinity values are given separately.

In this assay the target is SUMO-conjugating enzyme UBC9 (Homo sapiens) (UniProt P63279). Kind of assay: SUMOylation inhibitor hit validation, confirmation, SUMOylation inhibitor project, biochemical, AlphaScreen (AID 2018). The following applies: AlphaScreen in vitro SUMOylation assay; at 35 µM; stronger effect = higher value.
Chain of SUMO-conjugating enzyme UBC9 (Homo sapiens) (P63279 whole entry, looked up): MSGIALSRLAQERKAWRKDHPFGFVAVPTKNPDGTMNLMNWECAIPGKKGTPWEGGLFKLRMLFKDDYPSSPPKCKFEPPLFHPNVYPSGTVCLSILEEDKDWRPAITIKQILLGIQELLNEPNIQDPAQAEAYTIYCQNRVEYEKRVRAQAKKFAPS
As for `Cc1c(O)ccc2c(CC(=O)N[C@@H](Cc3ccc(O)cc3)C(=O)O)cc(=O)oc12`, the inhibition (commonly the relative decrease from the control value, in per cent) was 16.9% (inactive).

In the case of `CSCC[C@H](NC(=O)Cc1c(C)c2c(cc(C)c3c(C)c(C)oc32)oc1=O)C(=O)O`, the inhibition was 19.6% (inactive).

For the molecule `O=[N+]([O-])c1ccc(N2CCN(CCO)CC2)c2ncccc12`, the inhibition was -17.2% (inactive).

Take `N#CC(c1nc2ccccc2nc1N1CCCC1)S(=O)(=O)c1cccs1` (stereo not given): the inhibition is 37.3% (inactive).

Turning to `COc1ccc2c(c1)c(=O)oc1c(C)c(OCc3ccc(C(=O)O)cc3)ccc12`, the inhibition is 65.5% (active).

`CCc1ccc(NC(=S)Nc2cccc3cnccc23)cc1`: the inhibition was 69.6% (active).

As to `Oc1ccc2ccccc2c1C=NCc1cn2ccsc2n1`, the inhibition is 42.5% (active).

As for `CC1(C)CC(=O)C2=C(C1)Nc1[nH]c(=S)[nH]c(=O)c1C2c1ccccc1` (stereo not given), the inhibition was 12.7% (inactive).

Take `Cc1ccc(NC(=S)Nc2ccc3cn[nH]c3c2)cc1`: the inhibition is 30.2% (inactive).

In the case of `Cc1c(C(=O)c2ccc(F)cc2F)c2ccccn2c1CCC#N`, the inhibition is 15.4% (inactive).

For `COc1ccc(N2C3=C(CC4=C2CCCC4=O)C(=O)CCC3)cc1`, the inhibition was 19.3% (inactive).

As to `CC(=O)c1ccc2c(c1)C1C=CCC1C(C(=O)O)N2` (stereo not given), the inhibition is 101% (active).

As for `N#Cc1c2ccc(OCC(N)=O)cc2n2ccccc12`, the inhibition is 56.5% (active).

For the molecule `Cc1[nH]n(-c2ccccc2)c(=O)c1C(c1cccc([N+](=O)[O-])c1)c1c(C)[nH]n(-c2ccccc2)c1=O`, the inhibition was 79.1% (active).

Regarding `Cc1ccc(C2C(C#N)=C(N)N(c3cccnc3)C3=C2C(=O)CCC3)s1` (stereo not given), the inhibition is 16.8% (inactive).

For the molecule `CC1CCN(CCCn2c(=S)[nH]c3ccc(N4CCOCC4)cc3c2=O)CC1`, the inhibition is -13.8% (inactive).

For the molecule `CCN(CC)S(=O)(=O)c1ccc(C)c(NC(=O)CSc2ncc(C(F)(F)F)cc2Cl)c1`, the inhibition is 11.7% (inactive).

For the molecule `Cc1ccc(C(=O)N[C@H](C(=O)Nc2cc(Cl)cc(Cl)c2)C(C)C)cc1`, the inhibition was -24.1% (inactive).

In the case of `Cc1cc(-c2csc(N)n2)c(C)n1Cc1ccco1`, the inhibition was 21.9% (inactive).

On to `COc1ccc2oc(=O)c(C(=O)NCc3ccco3)cc2c1`, for which the inhibition is -14.1% (inactive).

For `Cc1ccc(C)c(S(=O)(=O)Nc2ccc(O)c3ccccc23)c1`, the inhibition is 39.8% (inactive).

As for `CC1=NN(c2ccc(Br)cc2)C(=O)/C1=C/c1cccs1`, the inhibition is 59.4% (active).

On to `COc1ccc2c(c1)CC/C(=C\C=C\c1ccccc1)C2=O`, for which the inhibition was 31.7% (inactive).

For the molecule `CCCS(=O)(=O)c1c(S(=O)(=O)CCC)c2c(N)cccn2c1C(=O)c1ccc(Br)cc1`, the inhibition was 23.1% (inactive).

Regarding `CC1=CC(C)(C)N2C(=O)C(=Nc3ccc(O)cc3)c3cccc1c32`, the inhibition was 95.8% (active).

As for `CC(C)CC(=O)Nc1ccc2oc(-c3cccnc3)nc2c1`, the inhibition is 16.9% (inactive).

As to `Fc1cccc(NC(=S)Nc2cccc3ccccc23)c1`, the inhibition was 24.1% (inactive).

Take `Nc1ccc2c(c1)C/C(=C/c1ccco1)C2=O`: the inhibition is 13.8% (inactive).

On to `CNc1nnc(-c2cc3ccccc3oc2=O)s1`, for which the inhibition is 28.9% (inactive).

For the molecule `CC(=O)NC(=S)Nc1ccc(NC(=S)NC(=O)/C=C/c2ccco2)cc1`, the inhibition is 7.8% (inactive).

Regarding `COc1ccc(-c2ccnc3nc(/N=C/N(C)C)nn23)cc1`, the inhibition was -8.3% (inactive).

Regarding `C=CCN1C(=O)N(CC=C)c2cccc3cccc1c23`, the inhibition is -10.4% (inactive).

For `Oc1cccc2c(NC(=S)Nc3ccc(SC(F)F)cc3)cccc12`, the inhibition was 36.5% (inactive).

`O=C1C=C(O)c2c(O)cccc2C1=O`: the inhibition was 43.1% (active).

On to `COc1ccc(C(c2c(C)[nH]n(-c3ccccc3)c2=O)c2c(C)[nH]n(-c3ccccc3)c2=O)cc1OC`, for which the inhibition is 101% (active).

Take `Oc1ccc(NCc2ccccc2OCc2ccccc2F)cc1`: the inhibition was 88.9% (active).

On to `Cc1ccccc1N=Cc1cccc(O)c1O`, for which the inhibition was 33.2% (inactive).

For the molecule `COCCNC(=S)Nc1cccc2cnccc12`, the inhibition was -7.2% (inactive).

Take `Nc1ccccc1NC1=CC(=O)CC(c2ccco2)C1` (stereo not given): the inhibition was 18.4% (inactive).

On to `Cc1ccc(-n2nc(C)c3c2OC(N)=C(C#N)C3c2ccc(C)o2)cc1` (stereo not given), for which the inhibition was 81.4% (active).

Take `NC(=O)C1CCN(C2=C(NS(=O)(=O)c3ccc(Cl)cc3)C(=O)c3ccccc3C2=O)CC1`: the inhibition is 87.2% (active).

As for `COc1cc2c(C#N)c(N3CCN(C)CC3)nc(N)c2c(N)n1`, the inhibition is 21.5% (inactive).

Regarding `COc1ccc(C(=O)N2CCC(O)(c3ccc(F)cc3)CC2)cc1OC`, the inhibition was -18.3% (inactive).

Take `S=c1[nH]nc(-c2ccccc2Cl)n1/N=C/C=C/c1ccco1`: the inhibition is 34.1% (inactive).

Regarding `S=C(Nc1cccc(Cl)c1)Nc1ccc2cn[nH]c2c1`, the inhibition was 7.2% (inactive).

`O=C1C2C3C=CC(C4CC34)C2C(=O)N1CCc1ccccc1` (stereo not given): the inhibition was -31.9% (inactive).

Consider `Cc1cc(C)cc(Oc2coc3c(CN(C)C)c(O)ccc3c2=O)c1`, for which the inhibition was 10.6% (inactive).

As for `Cc1ccc2cc(C(c3nnnn3C(C)(C)C)N3CCCCCC3)c(=O)[nH]c2c1` (stereo not given), the inhibition is 0.1% (inactive).

`Cc1cc(NC(=O)CSc2nnc(Nc3ccccc3C)s2)no1`: the inhibition was 25.7% (inactive).

Consider `COc1cccc(Cn2cccc(NC(=O)NC3CCCCC3)c2=O)c1`, for which the inhibition was 25.8% (inactive).

Consider `O=C(NCc1ccco1)Nc1ccc2snnc2c1`, for which the inhibition was 11% (inactive).

With `CC(C)N(C(=O)Nc1ccc2nccnc2c1)C(C)C`, the inhibition is 44.2% (active).

In the case of `Oc1ccc(/C=N/Nc2cc(N3CCCC3)nc(N3CCCC3)n2)cc1`, the inhibition is 82.3% (active).

As to `COc1cc(/C=C2\C(=O)N(CCC#N)N=C2C)c(Br)cc1OC(C)C`, the inhibition is -16.2% (inactive).

With `Cn1c(=O)cc(C(=O)N/N=C/c2ccc(Cl)cc2)[nH]c1=O`, the inhibition was -20.2% (inactive).

For the molecule `CCOc1ccc2c(c1)C(NC(C)=O)C(=O)N2CCN1CCOCC1` (stereo not given), the inhibition was 95.9% (active).

Consider `CCC(=O)OCCNc1cc(Sc2nc3ccccc3s2)c2nonc2c1[N+](=O)[O-]`, for which the inhibition is 46.1% (active).

For `O=[N+]([O-])c1ccc(C2Nc3cccc4cccc(c34)N2)cc1`, the inhibition is 49.3% (active).

On to `CCOc1ccc(S(=O)(=O)N2CCCC(C(=O)NCc3ccco3)C2)cc1` (stereo not given), for which the inhibition is 4.2% (inactive).

`Cc1ccc(NC(=O)CSc2nnc(-c3ccco3)c(-c3ccco3)n2)cc1`: the inhibition was 97.9% (active).

Regarding `NNC(=O)c1oc2nc(-c3cccs3)cc(-c3ccco3)c2c1N`, the inhibition was 43.3% (active).

For `Cc1cc(N2C(=O)c3ccc(C(=O)Nc4ccc(O)cc4C(=O)O)cc3C2=O)no1`, the inhibition was 39.8% (inactive).

On to `O=[N+]([O-])c1ccc(Cl)c(C2Nc3cccc4cccc(c34)N2)c1`, for which the inhibition is 30.6% (inactive).

For `N#Cc1c(N(CCO)CCO)nc(N)c2c(N)nc3c(c12)CC(=O)N3CC1CCCO1` (stereo not given), the inhibition is 26% (inactive).

For the molecule `COc1cc(CNc2ccc(O)cc2)cc(Br)c1OCc1ccccc1`, the inhibition is 89.1% (active).

As to `CCOC(=O)Cn1c2ccc(OC)cc2c2nc3ccccc3nc21`, the inhibition is 38.7% (inactive).

On to `O=C(NNc1cc(N2CCOCC2)nc(N2CCOCC2)n1)c1ccc(Cl)c(Cl)c1`, for which the inhibition is 66.9% (active).

On to `Cc1c(CC(=O)N2CCN(C(=O)C3COc4ccccc4O3)CC2)c(=O)oc2c(C)c(O)ccc12` (stereo not given), for which the inhibition was 17.7% (inactive).

Consider `COc1ccc(S(=O)(=O)C(C#N)c2nc3ccccc3nc2N2CCC(C)CC2)cc1` (stereo not given), for which the inhibition was 15.7% (inactive).

As for `COc1ccc(O)c(C(c2c(C)[nH][nH]c2=O)c2c(C)[nH][nH]c2=O)c1`, the inhibition was 17.7% (inactive).

As to `CCN(CC)Cc1c(O)ccc2c(=O)c(Oc3ccccc3OC)coc12`, the inhibition is 3.9% (inactive).

`Cn1c(CNc2ccc(O)cc2)nc2ccccc21`: the inhibition was 16.9% (inactive).

As for `Cc1ccc(/C=C(\C#N)C(=O)Nc2cccc3ncccc23)o1`, the inhibition is 23.5% (inactive).

In the case of `Cc1c(N=C2C=CC(=O)c3ccccc32)c(=O)n(-c2ccccc2)n1C`, the inhibition is 102% (active).

In the case of `COc1ccc(Br)cc1C1CC(=O)N2CN(Cc3ccccc3)CSC2=C1C#N` (stereo not given), the inhibition is 29.1% (inactive).

For the molecule `Cc1cc(C)c(S(=O)(=O)NCC23C=CC(O2)C2C(=O)N(c4ccccc4)C(=O)C23)c(C)c1` (stereo not given), the inhibition was -6.4% (inactive).

Regarding `Cc1c(CC(=O)O)c(=O)oc2c(C)c(OCc3ccccc3Br)ccc12`, the inhibition was 85.8% (active).

Regarding `C[C@@H]1CN=C2N(CCNC(=O)CCC3CCCCC3)[C@H](Cc3ccc(O)cc3)CN21`, the inhibition is 6% (inactive).

Turning to `Cc1nnc(Sc2cc(NCCCO)c([N+](=O)[O-])c3nonc23)s1`, the inhibition is 21.7% (inactive).

In the case of `CCC(NC(=O)Cc1c(C)c2c(cc(C)c3c(C)c(C)oc32)oc1=O)C(=O)O` (stereo not given), the inhibition was 26.9% (inactive).

With `Cc1nnc(Sc2cc(NCCO)c([N+](=O)[O-])c3nonc23)s1`, the inhibition was 24.5% (inactive).

`CCN1C(=O)c2cccc3c(N)ccc1c23`: the inhibition is 50% (active).

With `Oc1cccc(C=NCc2ccccc2)c1O`, the inhibition is 51.5% (active).

For `CCc1ccc(OCC(=O)N/N=C2\CC(=O)c3ccccc32)cc1`, the inhibition was 100% (active).

As to `COc1ccc(Cc2n[nH]c(=S)n2NC(=O)Nc2ccc(Cl)c(Cl)c2)cc1`, the inhibition was 24.4% (inactive).

Consider `N#CC1=C(N)N2C(=C(C#N)C1c1ccc(Br)cc1)Nc1ccccc12` (stereo not given), for which the inhibition was 20.4% (inactive).

As to `O=C1/C(=C/c2ccco2)Oc2c1ccc(O)c2CN1CCCCC1`, the inhibition was 9.4% (inactive).

With `CC1N(C)c2cccc3cccc(c23)N1C`, the inhibition is 49.8% (active).

As for `Cc1[nH][nH]c(=O)c1C(c1c(C)[nH][nH]c1=O)c1cn(Cc2cccc3ccccc23)c2ccccc12`, the inhibition was 32.5% (inactive).

Regarding `CC(C)(C)OC(=O)c1c(N)n(CCCN2CCCC2=O)c2nc3ccccc3nc12`, the inhibition is -0.3% (inactive).

`O=c1cc(-c2ccc(F)cc2)[nH][nH]1`: the inhibition is 24.9% (inactive).

Consider `NNc1nc2c(Cl)ccc(Cl)c2s1`, for which the inhibition was 8% (inactive).

Regarding `CCN(Cc1cc(=O)n2ccsc2n1)c1cccc2ccccc12`, the inhibition is 25.6% (inactive).

Consider `C=CCNC(=O)C(C#N)c1nc2ccccc2nc1N1CCCCCC1` (stereo not given), for which the inhibition was 30.3% (inactive).

Consider `CC(=O)C1=C(O)C=C(c2ccco2)CC1c1ccco1` (stereo not given), for which the inhibition is 28.1% (inactive).

In the case of `CN1C(=O)c2cccc3c(S(=O)(=O)NCCc4ccccc4)ccc1c23`, the inhibition is -13% (inactive).

For `O=C1C=C(O)c2cccc(O)c2C1=O`, the inhibition is 39.2% (inactive).

Consider `COC(=O)C1C(O)=C(C(C)=Nc2cccc3ccccc23)C(=O)CC1(C)C` (stereo not given), for which the inhibition is -0.8% (inactive).

For the molecule `CC(C)N1C(=O)CC(Nc2cccc3cccc(N)c23)C1=O` (stereo not given), the inhibition is 0.8% (inactive).

In the case of `Cc1cccc(NC(=S)Nc2cccc3ccccc23)c1`, the inhibition is 19% (inactive).
